Measured values taken from ChEMBL document CHEMBL3988442, “University of Dundee, Small-Polar-MMV Screening Library” (2021).
Out of some 48,000 compounds screened, about 13,000 (27%) showed an effect of 50% or more. The list shows a part of the results.

These compounds were tested on Wolbachia pipientis (assay: Anti-Wolbachia Cell-Based Screen). Details: 5 µM.
Assay type: functional
Set-up: scale not given: in the data most compounds retested in dose-response had high values
In the case of `Cc1cn(-c2ccccc2)nc1NS(=O)(=O)c1cc(C(=O)O)cs1`, the “Percent Effect” value is reported as 3.492%.
In the case of `Cc1ccc(C)c(OCCNC(=O)[C@@H]2CCCCN2)c1`, the “Percent Effect” value is reported as -1.478%.
For `CC1CN(S(=O)(=O)c2ccc(F)cc2)c2cccnc2O1` (configuration not stated), the “Percent Effect” value was -6.329%.
`Cc1cccc(-c2cccc(CC3(C(=O)O)CCOCC3)c2)c1` was tested, and the “Percent Effect” value was 103%.
`CC(C)S(=O)(=O)NCC1CCCN(C(=O)c2ccc(Cl)cc2)C1` (configuration not stated) was tested, and the “Percent Effect” value was -24.01%.
With `CCN1CCC(Cn2ccc3ccc(C(=O)OC)cc3c2=O)C1` (configuration not stated) the “Percent Effect” value was -7.454%.
For `CNC(=O)[C@@H](c1ccccc1OC)N1CCC[C@H]1C(=O)NC1CC1.Cl`, the “Percent Effect” value was -3.931%.
With `O=C(NCC1CC1)[C@H]1C[C@H]2OCC[C@H]2N(Cc2ccsc2)C1` the “Percent Effect” value was -7.335%.
`COc1ccc(CC(=O)NC(CC(=O)O)c2ccc(F)cc2)cc1OC` (configuration not stated) was tested, and the “Percent Effect” value was 11.02%.
In the case of `Cc1ccc(C(=O)N2C[C@H]3CCCC(OCc4cccnc4)[C@H]3C2)cn1.O=C(O)C(F)(F)F.O=C(O)C(F)(F)F` (some centres not stated), the “Percent Effect” value is reported as -3.164%.
For `O=C(N1CCCC1)N1CCC2(CC(=O)N(c3ccc4c(c3)OCO4)C2)C1` (configuration not stated), the “Percent Effect” value was -19.45%.
For `CN(c1ncnc2ccccc12)C1CCCN(c2cccnn2)C1` (configuration not stated), the “Percent Effect” value was 80.98%.
`Cc1nn2c(nc1=O)-c1ccccc1NC2C(=O)O` (configuration not stated) was tested, and the “Percent Effect” value was -8.075%.
In the case of `CC1c2ncc(COc3cccnc3)n2CCN1C(=O)C1=CCCC1.O=C(O)C(F)(F)F` (configuration not stated), the “Percent Effect” value is reported as 6.564%.
In the case of `CCNC(=O)[C@@H]1C[C@H](N)CN1c1cc(C(F)(F)F)nc(N(C)C)n1`, the “Percent Effect” value is reported as -10.07%.
For `CO[C@@H]1CC[C@H]2[C@H]1OCCN2C(=O)c1nn(C)c2ccccc12`, the “Percent Effect” value was 115.4%.
`CSCC(=O)N1CCCN(c2ccncc2C)CC1` was tested, and the “Percent Effect” value was -12.26%.
For `CNS(=O)(=O)CCCn1nnc(-c2ccc(F)c(C)c2)n1`, the “Percent Effect” value was -16.4%.
For `Cc1nc(N)ncc1C(=O)N1CCCC(CCc2ccc(F)c(F)c2)C1` (configuration not stated), the “Percent Effect” value was 95.78%.
For `O=C(CN1CC(n2cccn2)C1)NCCC1=CCCCC1`, the “Percent Effect” value was 104.9%.
`Cl.Fc1ccccc1Cn1c(C2CCNCC2)cc2cccnc21` was tested, and the “Percent Effect” value was 115.9%.
For `CCn1cnnc1CNC(=O)C1CCCN(Cc2cccc(F)c2)C1` (configuration not stated), the “Percent Effect” value was 3.888%.
With `COC(=O)c1ccc(S(=O)(=O)NCC(O)c2sccc2C)cc1` (configuration not stated) the “Percent Effect” value was 1.544%.
In the case of `COc1ccc(-n2ccc(C(=O)N3CCC(C(N)=O)C3)n2)cc1` (configuration not stated), the “Percent Effect” value is reported as -0.5166%.
In the case of `CN(C)C(=O)CO[C@@H]1CN(Cc2ccccc2F)[C@@H]2CCCO[C@@H]21.O=C(O)C(F)(F)F`, the “Percent Effect” value is reported as -3.753%.
`Cc1csc(CN(C)CCOc2ccccc2)n1` was tested, and the “Percent Effect” value was -0.03273%.
`CCOC(=O)C1CCCN(c2nccc(-n3nc(C)cc3C)n2)C1` (configuration not stated) was tested, and the “Percent Effect” value was 112.5%.
In the case of `CC(C)CC(NS(C)(=O)=O)C(=O)N(C)Cc1nnc2n1CCC2` (configuration not stated), the “Percent Effect” value is reported as -5.124%.
In the case of `COc1ccc(C(=O)N2CC[C@@H](N3CCC(O)CC3)[C@H](O)C2)cc1C`, the “Percent Effect” value is reported as -6.669%.
With `CN1CCN(c2ccc(NCc3ccsc3)cn2)CC1` the “Percent Effect” value was -12.65%.
In the case of `Cc1ccc(C)c(OCc2cc(C(=O)N(C)Cc3cnn(C)c3)no2)c1`, the “Percent Effect” value is reported as -13.61%.
In the case of `CN1CCC(CNC(=O)c2cccc(NC(N)=O)c2)c2ccccc21` (configuration not stated), the “Percent Effect” value is reported as -10.01%.
In the case of `CNc1cc2c(nn1)CCN(C(=O)c1ccccc1-n1cccn1)C2`, the “Percent Effect” value is reported as 88.38%.
For `CCN(C)C(=O)c1ccc(N(C)Cc2cc(-c3ccncc3)no2)nc1`, the “Percent Effect” value was -25.61%.
`CCOC(=O)N1CCN(C(=O)Cn2ccc3ncccc3c2=O)CC1` was tested, and the “Percent Effect” value was -21.73%.
With `NCCO[C@H]1C[C@@H](O)C12CCN(C(=O)COc1cccc(Cl)c1)CC2` the “Percent Effect” value was -10.97%.
In the case of `Cc1cc(C(F)(F)F)nc(N2CCN(Cc3nccn3C)CC2)n1`, the “Percent Effect” value is reported as -22.48%.
For `Cc1cc(=O)[nH]c(-n2nc(C)c(CCC(=O)NCc3cccs3)c2C)n1`, the “Percent Effect” value was 127.2%.
In the case of `CC(C)N1CCCC2(CCN(Cc3noc(C4CCCC4)n3)C2)C1=O` (configuration not stated), the “Percent Effect” value is reported as 17.18%.
With `c1ccc2c(Cc3nnc([C@H]4CCN(C5CCCCC5)C4)o3)c[nH]c2c1` the “Percent Effect” value was 3.447%.
`c1ccc(-c2nc(CN3CCCC3Cn3cccn3)no2)cc1` (configuration not stated) was tested, and the “Percent Effect” value was 97.29%.
`CCOCCCNC(=O)CN(c1cccc(F)c1)S(C)(=O)=O` was tested, and the “Percent Effect” value was 112.7%.
`CCN(CC)C(=O)CCNC(=O)c1ccccc1N1CCOCC1` was tested, and the “Percent Effect” value was -16.45%.
In the case of `CC(C)OCC(=O)N1CCCN(Cc2ccc(C#N)cc2)CC1`, the “Percent Effect” value is reported as -9.345%.
In the case of `O=C1CC(Cc2ccc(NC(=O)c3cccc(F)c3)cc2)C(=O)N1` (configuration not stated), the “Percent Effect” value is reported as -11.36%.
In the case of `O=C(CC1CCCO1)NCCCC(=O)Nc1ccc(Cl)cc1` (configuration not stated), the “Percent Effect” value is reported as 117.3%.
For `O=C(c1cc(C2CCCCN2C(=O)C2CCC2)n[nH]1)N1CCOCC1` (configuration not stated), the “Percent Effect” value was 97.85%.
`Cc1cccc(NC(=O)C2CCc3ccccc3N2)c1.Cl` (configuration not stated) was tested, and the “Percent Effect” value was 2.596%.
`Cc1cc(N(C)CC2COc3ccccc3O2)nc(C)n1` (configuration not stated) was tested, and the “Percent Effect” value was -50.37%.
With `CCC(CO)N(Cc1ccsc1)Cc1ccc(-c2ccn[nH]2)s1` (configuration not stated) the “Percent Effect” value was -9.048%.
With `CCc1cc(=O)[nH]c(SCc2ccccn2)n1` the “Percent Effect” value was 161.3%.
`CN(C)CCOCc1nnc2n1CCN(Cc1ccsc1)C2.O=C(O)C(F)(F)F.O=C(O)C(F)(F)F` was tested, and the “Percent Effect” value was -13.86%.
